Laboratory results reported in publication PMC12701074.

Tests used:
Assay in all cases: cross-linking mass spectrometry
PKM = PKM (UniProt P14618); details: SBAP, in cells
PLS3 = PLS3 (UniProt P13797); details: SIAB, in cells
PMPCA = PMPCA (UniProt Q10713); details: SBAP;SIAB, in cells
PPIA = PPIA (UniProt P62937); details: in cells
VIM = VIM (UniProt P08670); details: in cells
Sequence of VIM (P08670 whole entry): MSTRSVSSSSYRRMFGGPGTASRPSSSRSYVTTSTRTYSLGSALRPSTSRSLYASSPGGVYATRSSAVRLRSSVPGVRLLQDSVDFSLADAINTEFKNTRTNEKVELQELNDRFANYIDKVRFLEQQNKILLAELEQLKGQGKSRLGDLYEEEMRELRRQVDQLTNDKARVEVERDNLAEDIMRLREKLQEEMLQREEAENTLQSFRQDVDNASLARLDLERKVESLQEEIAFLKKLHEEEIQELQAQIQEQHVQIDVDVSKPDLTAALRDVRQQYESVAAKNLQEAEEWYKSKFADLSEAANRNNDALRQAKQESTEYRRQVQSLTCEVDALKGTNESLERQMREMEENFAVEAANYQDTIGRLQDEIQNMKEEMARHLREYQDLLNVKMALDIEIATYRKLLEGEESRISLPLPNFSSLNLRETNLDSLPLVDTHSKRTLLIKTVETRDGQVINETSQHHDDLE

Sequence of NEFM, P07197 (P07197 whole entry): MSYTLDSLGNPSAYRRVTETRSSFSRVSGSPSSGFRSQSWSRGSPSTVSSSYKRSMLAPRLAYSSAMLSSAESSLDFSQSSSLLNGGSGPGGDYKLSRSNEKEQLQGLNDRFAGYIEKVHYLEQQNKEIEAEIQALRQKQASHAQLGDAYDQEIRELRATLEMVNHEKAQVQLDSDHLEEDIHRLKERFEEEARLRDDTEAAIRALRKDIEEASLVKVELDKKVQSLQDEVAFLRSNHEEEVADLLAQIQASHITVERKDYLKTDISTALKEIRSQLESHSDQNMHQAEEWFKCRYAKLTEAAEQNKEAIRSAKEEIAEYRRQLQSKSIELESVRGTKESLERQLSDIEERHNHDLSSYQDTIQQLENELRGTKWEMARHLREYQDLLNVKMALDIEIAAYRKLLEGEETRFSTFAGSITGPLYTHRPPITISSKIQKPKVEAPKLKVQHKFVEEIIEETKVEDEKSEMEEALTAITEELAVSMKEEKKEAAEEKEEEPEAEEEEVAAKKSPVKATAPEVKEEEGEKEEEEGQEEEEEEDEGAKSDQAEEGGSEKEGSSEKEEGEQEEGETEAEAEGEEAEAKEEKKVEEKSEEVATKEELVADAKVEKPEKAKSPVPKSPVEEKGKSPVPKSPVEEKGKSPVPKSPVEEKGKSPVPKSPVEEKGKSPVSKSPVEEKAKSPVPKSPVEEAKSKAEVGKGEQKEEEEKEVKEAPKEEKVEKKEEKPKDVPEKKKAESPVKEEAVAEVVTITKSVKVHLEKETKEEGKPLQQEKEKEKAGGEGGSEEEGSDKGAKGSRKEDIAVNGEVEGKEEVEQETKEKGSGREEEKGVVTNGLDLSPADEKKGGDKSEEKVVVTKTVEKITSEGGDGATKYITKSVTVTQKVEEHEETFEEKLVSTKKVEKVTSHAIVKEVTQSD
Sequence of PPIA (P62937 whole entry): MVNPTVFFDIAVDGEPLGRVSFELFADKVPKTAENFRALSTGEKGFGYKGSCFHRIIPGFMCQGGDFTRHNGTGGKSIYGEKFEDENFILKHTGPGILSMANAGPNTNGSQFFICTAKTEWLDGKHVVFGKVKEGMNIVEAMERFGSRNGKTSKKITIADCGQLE
Sequence of PMPCA (Q10713 whole entry): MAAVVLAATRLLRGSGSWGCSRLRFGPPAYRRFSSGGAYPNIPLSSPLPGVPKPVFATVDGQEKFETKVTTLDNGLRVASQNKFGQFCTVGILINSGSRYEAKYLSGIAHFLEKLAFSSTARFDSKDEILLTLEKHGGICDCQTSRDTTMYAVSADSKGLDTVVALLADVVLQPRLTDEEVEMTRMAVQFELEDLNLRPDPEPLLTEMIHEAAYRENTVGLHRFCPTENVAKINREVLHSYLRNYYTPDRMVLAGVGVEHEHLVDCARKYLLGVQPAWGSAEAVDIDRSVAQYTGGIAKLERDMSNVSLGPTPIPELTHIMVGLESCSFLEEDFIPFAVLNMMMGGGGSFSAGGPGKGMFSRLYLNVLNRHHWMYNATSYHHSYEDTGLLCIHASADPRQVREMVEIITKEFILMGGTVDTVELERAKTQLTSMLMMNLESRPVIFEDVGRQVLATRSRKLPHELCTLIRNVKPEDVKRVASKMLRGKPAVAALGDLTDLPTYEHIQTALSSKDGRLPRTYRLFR
Sequence of LCP1, P13796 (P13796 whole entry): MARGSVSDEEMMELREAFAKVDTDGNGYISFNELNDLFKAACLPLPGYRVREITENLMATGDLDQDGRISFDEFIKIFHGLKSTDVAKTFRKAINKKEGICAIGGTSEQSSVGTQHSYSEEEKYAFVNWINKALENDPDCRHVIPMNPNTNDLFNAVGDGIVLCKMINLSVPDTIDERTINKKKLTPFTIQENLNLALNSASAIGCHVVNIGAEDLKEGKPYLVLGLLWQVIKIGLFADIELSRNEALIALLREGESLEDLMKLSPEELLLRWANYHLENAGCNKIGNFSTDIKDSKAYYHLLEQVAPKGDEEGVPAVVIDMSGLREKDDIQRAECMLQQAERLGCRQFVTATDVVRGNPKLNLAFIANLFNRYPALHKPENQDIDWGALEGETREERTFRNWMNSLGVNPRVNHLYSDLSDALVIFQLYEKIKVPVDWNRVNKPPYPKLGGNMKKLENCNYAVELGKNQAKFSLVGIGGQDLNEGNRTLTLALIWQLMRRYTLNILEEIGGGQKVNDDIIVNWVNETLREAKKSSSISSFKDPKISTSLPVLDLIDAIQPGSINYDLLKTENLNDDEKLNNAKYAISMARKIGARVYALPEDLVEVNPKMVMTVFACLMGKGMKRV
Sequence of PPIF, P30405 (P30405 whole entry): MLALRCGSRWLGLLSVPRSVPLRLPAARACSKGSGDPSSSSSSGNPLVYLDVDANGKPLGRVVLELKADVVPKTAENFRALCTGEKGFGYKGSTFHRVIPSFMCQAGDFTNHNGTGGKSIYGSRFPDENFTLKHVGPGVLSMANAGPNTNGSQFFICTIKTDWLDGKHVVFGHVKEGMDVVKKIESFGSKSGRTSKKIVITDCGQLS
Sequence of PMPCB, O75439 (O75439 whole entry): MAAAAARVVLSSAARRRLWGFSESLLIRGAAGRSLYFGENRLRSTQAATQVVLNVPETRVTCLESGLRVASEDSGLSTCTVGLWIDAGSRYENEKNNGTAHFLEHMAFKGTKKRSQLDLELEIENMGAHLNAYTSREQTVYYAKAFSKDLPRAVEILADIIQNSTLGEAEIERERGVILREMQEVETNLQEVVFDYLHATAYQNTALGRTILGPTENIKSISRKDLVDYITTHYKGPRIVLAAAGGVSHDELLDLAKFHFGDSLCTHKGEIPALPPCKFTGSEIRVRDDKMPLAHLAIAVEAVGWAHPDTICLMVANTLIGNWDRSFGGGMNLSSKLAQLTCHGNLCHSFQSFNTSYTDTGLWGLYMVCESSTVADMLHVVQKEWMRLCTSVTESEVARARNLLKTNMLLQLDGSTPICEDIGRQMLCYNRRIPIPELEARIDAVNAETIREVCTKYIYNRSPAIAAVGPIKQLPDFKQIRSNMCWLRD
Sequence of PLS3 (P13797 whole entry): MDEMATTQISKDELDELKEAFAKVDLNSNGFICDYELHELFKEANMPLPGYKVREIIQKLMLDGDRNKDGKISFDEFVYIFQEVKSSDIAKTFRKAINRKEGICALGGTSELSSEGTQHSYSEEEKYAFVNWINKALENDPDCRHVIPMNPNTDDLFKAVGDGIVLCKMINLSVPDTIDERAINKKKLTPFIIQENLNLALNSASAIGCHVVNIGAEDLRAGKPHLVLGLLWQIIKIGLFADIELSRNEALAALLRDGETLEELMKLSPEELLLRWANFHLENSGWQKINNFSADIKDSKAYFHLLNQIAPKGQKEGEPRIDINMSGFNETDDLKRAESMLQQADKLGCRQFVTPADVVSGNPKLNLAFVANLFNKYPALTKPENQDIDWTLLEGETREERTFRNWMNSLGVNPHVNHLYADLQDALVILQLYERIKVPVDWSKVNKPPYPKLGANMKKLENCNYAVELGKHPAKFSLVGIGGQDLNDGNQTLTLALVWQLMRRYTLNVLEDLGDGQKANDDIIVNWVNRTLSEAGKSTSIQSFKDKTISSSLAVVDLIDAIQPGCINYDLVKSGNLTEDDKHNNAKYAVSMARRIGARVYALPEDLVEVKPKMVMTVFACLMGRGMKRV
Sequence of PKM (P14618 whole entry): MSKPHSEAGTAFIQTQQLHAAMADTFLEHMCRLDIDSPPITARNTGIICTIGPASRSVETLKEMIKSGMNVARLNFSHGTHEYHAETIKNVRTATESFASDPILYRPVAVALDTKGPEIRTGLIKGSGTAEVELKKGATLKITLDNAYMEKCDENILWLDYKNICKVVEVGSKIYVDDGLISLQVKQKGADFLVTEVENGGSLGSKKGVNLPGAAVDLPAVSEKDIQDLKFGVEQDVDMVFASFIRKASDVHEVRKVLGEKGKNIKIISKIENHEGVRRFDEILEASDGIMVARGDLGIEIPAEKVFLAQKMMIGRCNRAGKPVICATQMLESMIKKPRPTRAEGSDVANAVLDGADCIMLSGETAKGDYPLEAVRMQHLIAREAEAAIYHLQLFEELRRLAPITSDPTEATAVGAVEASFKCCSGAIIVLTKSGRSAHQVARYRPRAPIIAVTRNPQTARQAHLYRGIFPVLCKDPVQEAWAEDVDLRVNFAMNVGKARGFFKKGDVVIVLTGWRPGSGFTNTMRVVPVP

## AP3B1, O00203
PKM
  cross-linked residues: K386 - C49

## LCP1, P13796
PLS3
  cross-linked residues: C101 - K91

## PMPCB, O75439
PMPCA
  cross-linked residues: K148 - C466

## PPIF, P30405
PPIA; SBAP
  cross-linked residues: K86 - C115

## NEFM, P07197
PPIA; SIA
  cross-linked residues: K223 - C115
VIM; SBAP;SIA;SIAB
  cross-linked residues: K223 - C328
VIM; SIA
  cross-linked residues: K208 - C328
VIM; SIA;SIAB
  cross-linked residues: K53 - C328
